# Data reported in PMC11062922 (Nature Chemical Biology, 2023).
# Where two headings read alike, the source gives them in different places.
# What was measured:
# Design in all cases: species or system human, MV4-11 + K-562 + COLO205 + SK-N-BE2 + OVCAR-8
# [1] = system: ADCK1; conditions: read-out: apparent Kd, n = 1
# [2] = system: CSNK1A1; conditions: read-out: apparent Kd, compound concentrations: 100 nM and 1000 nM (sheet 'Samples'), n = 1
# [3] = system: CSNK1E; conditions: read-out: apparent Kd, n = 1
# [4] = system: MAPK8; conditions: read-out: apparent Kd, n = 1
# [5] = system: RIOK2; conditions: read-out: apparent Kd, n = 1
# [6] = system: CDK17; conditions: read-out: apparent Kd, n = 1
# [7] = system: PHKG2; conditions: read-out: apparent Kd, n = 1
# [8] = system: STK16; conditions: read-out: apparent Kd, n = 1
# [9] = system: STK3; conditions: read-out: apparent Kd, n = 1
# [10] = system: TNIK; conditions: read-out: apparent Kd, n = 1
# [11] = system: ROCK2; conditions: read-out: apparent Kd; compound concentrations: 100 nM and 1000 nM (sheet 'Samples'), CATDS: 2.44983042375609E-2; n = 1
# [12] = compound concentrations:100 nM and 1000 nM (sheet 'Samples')
structure (smiles),measurement,setting,value
c1cnn2ncc(-c3ccnc(Nc4ccc5c(c4)OCCO5)n3)c2c1 [GW806290X],potency estimated from few doses,"[1]; compound concentrations: 100 nM and 1000 nM (sheet 'Samples'), CATDS: 2.0516224728304101E-2",1820 nM
same,potency estimated from few doses,[2]; CATDS: 2.11429118311642E-2,1620 nM
same,potency estimated from few doses,"[3]; compound concentrations: 100 nM and 1000 nM (sheet 'Samples'), CATDS: 2.4076386460309102E-2",1050 nM
same,potency estimated from few doses,"[4]; compound concentrations: 100 nM and 1000 nM (sheet 'Samples'), CATDS: 3.07479356857355E-2",532 nM
same,potency estimated from few doses,"[5]; compound concentrations: 100 nM and 1000 nM (sheet 'Samples'), CATDS: 4.9537974032322102E-2",183 nM
O=C(O)C(F)(F)F.O=c1[nH]ccc2nc(N[C@@H]3CCNC3)nc(Nc3ccc4c(c3)S(=O)(=O)CC4)c12 [GSK2181306A],potency estimated from few doses,"[1]; compound concentrations: 100 nM and 1000 nM (sheet 'Samples'), CATDS: 1.2751360912585E-2",448 nM
same,potency estimated from few doses,"[6]; compound concentrations: 100 nM and 1000 nM (sheet 'Samples'), CATDS: 9.5654152520578493E-3",979 nM
same,potency estimated from few doses,[2]; CATDS: 1.4603210367733301E-2,330 nM
same,potency estimated from few doses,"[7]; compound concentrations: 100 nM and 1000 nM (sheet 'Samples'), CATDS: 1.09538750738594E-2",657 nM
same,potency estimated from few doses,"[5]; compound concentrations: 100 nM and 1000 nM (sheet 'Samples'), CATDS: 8.1231795228866102E-3",1810 nM
same,potency estimated from few doses,"[8]; compound concentrations: 100 nM and 1000 nM (sheet 'Samples'), CATDS: 9.1549687714340792E-3",1130 nM
same,potency estimated from few doses,"[9]; compound concentrations: 100 nM and 1000 nM (sheet 'Samples'), CATDS: 1.36866990132516E-2",381 nM
same,potency estimated from few doses,"[10]; compound concentrations: 100 nM and 1000 nM (sheet 'Samples'), CATDS: 1.2529799183739801E-2",467 nM
COc1cc(Nc2nccc(-c3cnn4ncccc34)n2)cc(OC)c1 [GW801372X],potency estimated from few doses,"[6]; compound concentrations: 100 nM and 1000 nM (sheet 'Samples'), CATDS: 1.7691642172044799E-2",1920 nM
same,potency estimated from few doses,"[4]; compound concentrations: 100 nM and 1000 nM (sheet 'Samples'), CATDS: 2.2830325415810902E-2",746 nM
same,potency estimated from few doses,"[5]; compound concentrations: 100 nM and 1000 nM (sheet 'Samples'), CATDS: 1.79748800643771E-2",1790 nM
same,potency estimated from few doses,"[8]; compound concentrations: 100 nM and 1000 nM (sheet 'Samples'), CATDS: 1.87533606847229E-2",1500 nM
NC(=O)c1cc(-c2ccccc2)cc2c(C3CCNCC3)c[nH]c12 [GSK301362A],potency estimated from few doses,[1]; [12],1520 nM
CNCC#Cc1c(F)ccc2c1/C(=C/c1[nH]ccc1OC)C(=O)N2.Cl [RO0281601-001],potency estimated from few doses,"[6]; compound concentrations: 100 nM and 1000 nM (sheet 'Samples'), CATDS: 2.8122134627670499E-2",838 nM
same,potency estimated from few doses,"[8]; compound concentrations: 100 nM and 1000 nM (sheet 'Samples'), CATDS: 2.5135483463970699E-2",1180 nM
same,potency estimated from few doses,"[9]; compound concentrations: 100 nM and 1000 nM (sheet 'Samples'), CATDS: 2.2839730138462501E-2",1650 nM
same,potency estimated from few doses,"[10]; compound concentrations: 100 nM and 1000 nM (sheet 'Samples'), CATDS: 2.1303462940689799E-2",2180 nM
CC(C)Oc1ccc2c(-c3ccnc(Nc4ccc(N5CCN(C)CC5)cc4)n3)cnn2n1 [GW696155X],potency estimated from few doses,[1]; [12],44.9 nM
same,potency estimated from few doses,[4]; [12],352 nM
same,potency estimated from few doses,[8]; [12],39.2 nM
NS(=O)(=O)c1ccc(N/N=C2\C(=O)Nc3ccc4ncccc4c32)cc1 [GW305178X],potency estimated from few doses,"[6]; compound concentrations: 100 nM and 1000 nM (sheet 'Samples'), CATDS: 6.1858788217922803E-2",544 nM
same,potency estimated from few doses,"[9]; compound concentrations: 100 nM and 1000 nM (sheet 'Samples'), CATDS: 4.2852870715448799E-2",1580 nM
Cl.Nc1nc(-c2ccc3c(c2)C(=Cc2cc(Br)c(O)c(Br)c2)C(=O)N3)cs1 [GW407323A],potency estimated from few doses,"[6]; compound concentrations: 100 nM and 1000 nM (sheet 'Samples'), CATDS: 2.78233460707746E-2",2030 nM
same,potency estimated from few doses,"[10]; compound concentrations: 100 nM and 1000 nM (sheet 'Samples'), CATDS: 0.10928508706444801",58.6 nM
Cc1cc(NC(=O)c2cccc(NC(=O)/C=C/CN(C)C)c2)ccc1Nc1nccc(-c2cccnc2)n1 [JNK-IN-7],potency estimated from few doses,[3]; [12],2010 nM
same,potency estimated from few doses,"[4]; compound concentrations: 100 nM and 1000 nM (sheet 'Samples'), CATDS: 0.361738634517147",10.7 nM
same,potency estimated from few doses,[5]; [12],720 nM
NS(=O)(=O)c1ccc(N/N=C2\C(=O)Nc3ccc(-c4cnco4)cc32)cc1 [GW276655_KCGS],potency estimated from few doses,[10]; [12],1940 nM
CCC(CC)(CC)n1cnc2c(N)ncnc21 [SKF-97620],potency estimated from few doses,[2]; CATDS: 2.3982037208091899E-2,2040 nM
same,potency estimated from few doses,[11],1890 nM
same,potency estimated from few doses,"[8]; compound concentrations: 100 nM and 1000 nM (sheet 'Samples'), CATDS: 2.4791853580208099E-2",1810 nM
O=C(Nc1n[nH]c2nc(-c3ccccc3O)ccc12)C1CC1 [SB-711880],potency estimated from few doses,[7]; [12],1550 nM
same,potency estimated from few doses,[9]; [12],483 nM
same,potency estimated from few doses,[10]; [12],1150 nM
COc1cc[nH]c1/C=C1\C(=O)Nc2ccc(F)c(C#C[C@@H](O)[C@@H](N)[C@@H](C)O)c21 [RO0283120-000],potency estimated from few doses,[6]; [12],774 nM
same,potency estimated from few doses,[4]; [12],942 nM
same,potency estimated from few doses,[7]; [12],669 nM
same,potency estimated from few doses,[8]; [12],1230 nM
same,potency estimated from few doses,[9]; [12],680 nM
